MsrA inh: bovine MsrA inhibition; purified bovine MsrA, absorbance read-out; inhibition, % at 15.5 µM; hit rate 0.75% among 360,000; AID 651718;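 further: 0% = vehicle wells with enzyme and 100% = reference inhibitor wells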
ABCB6 inh MLPCN: human ABCB6 transporter inhibition; K562-ABCB6 porphyrin accumulation, flow cytometry, 1 h; active compounds read low; AID 602162; hit rate 0.19% among 360,000; Q9NP58; fluorescence ratio to DMSO, % at 10 µM;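 active means fluorescence ratio to DMSO below 75%, the collection mean minus 3 SD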;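 further: signal is porphyrin accumulated inside mitochondria; 100% equals median channel fluorescence of DMSO control wells; lower ratio means ABCB6 inhibition with less porphyrin fluorescence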
Target sequence (Q9NP58 whole entry, looked up): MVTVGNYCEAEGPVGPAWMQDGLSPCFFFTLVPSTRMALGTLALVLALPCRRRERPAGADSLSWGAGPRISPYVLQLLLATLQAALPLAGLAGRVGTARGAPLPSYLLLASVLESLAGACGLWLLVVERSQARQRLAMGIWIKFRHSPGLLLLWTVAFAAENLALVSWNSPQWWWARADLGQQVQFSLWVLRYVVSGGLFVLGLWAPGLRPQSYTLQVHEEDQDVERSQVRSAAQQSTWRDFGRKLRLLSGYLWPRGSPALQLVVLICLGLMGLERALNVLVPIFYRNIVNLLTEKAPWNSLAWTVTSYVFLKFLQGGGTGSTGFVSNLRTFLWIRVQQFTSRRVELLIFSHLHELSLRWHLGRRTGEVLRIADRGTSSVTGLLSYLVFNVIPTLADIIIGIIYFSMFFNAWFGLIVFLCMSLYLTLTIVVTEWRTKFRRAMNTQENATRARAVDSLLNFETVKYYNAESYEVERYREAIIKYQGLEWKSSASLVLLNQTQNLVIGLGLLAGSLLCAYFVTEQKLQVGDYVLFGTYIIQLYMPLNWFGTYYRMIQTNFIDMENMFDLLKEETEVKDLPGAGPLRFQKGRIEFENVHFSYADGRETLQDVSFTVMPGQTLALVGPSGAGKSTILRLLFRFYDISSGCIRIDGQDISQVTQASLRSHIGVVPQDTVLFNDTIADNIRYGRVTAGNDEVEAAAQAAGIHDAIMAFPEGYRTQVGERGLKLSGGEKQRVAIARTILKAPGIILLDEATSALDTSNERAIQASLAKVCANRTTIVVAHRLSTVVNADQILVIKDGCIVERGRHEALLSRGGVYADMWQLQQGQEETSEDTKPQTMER
SMARCA2 act: SMARCA2 function activation, primary screen; hit rate 1% among 370,000; MG213 cells, MMTV-luciferase reporter, dexamethasone, overnight; activation, % at 9.1 µM; AID 652017; in the data active means activation above about 7.8%;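 further: 0% = vehicle wells and 100% = reference activator wells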
bovine MsrA act: activates bovine MsrA enzyme | purified bovine MsrA, absorbance read-out | activation, % at 10.6 µM | hit rate 0.3% among 360,000 | AID 602163; in the data active means activation above about 7.5%;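 further: 0% = vehicle and 100% = reference activator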
MsrA inh confirm: bovine MsrA inhibition, confirmed. shares compounds with MsrA inh. purified bovine MsrA, absorbance read-out. inhibition, % at 15.5 µM. hit rate 41% among 2,300;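 further: coupled to thioredoxin reductase with NADPH and selenocystamine and DMSO as substrate; 0% = vehicle only and 100% = full effect of reference inhibitor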
Starred values were filed as active, the others as inactive; nt = no result given. A selection: hits, their analogues and other compounds. The true share with any hit is near 2.1%. Unless noted, no stated cut-off is given here; in the data, active means inhibition above about 4.5%; inactive means the rest.

SMILES | MsrA inh | ABCB6 inh MLPCN | SMARCA2 act | bovine MsrA act | MsrA inh confirm
Cc1ccc(NC2=C/C(=N/S(=O)(=O)c3cccs3)c3ccccc3C2=O)cc1 | 14.3* | 101.0 | -6.8 | 3.5 | 23.9*
Cc1ccccc1-c1cccc2c3c([nH]c12)[C@@H]1C[C@H]2[C@@H](CN1CC3)[C@H](C)ON2C | nt | nt | -1.5 | nt | nt
O=C(Nc1ccc2c(c1)OCO2)c1c(Cl)nc2sccn12 | 10.2* | 111.0 | 5.2 | 1.0 | 3.4
Cn1cc(/C=C(\NC(=O)c2ccccc2Cl)C(=O)NCCCN2CCOCC2)c2ccccc21 | 3.6 | 93.0 | -0.7 | -2.8 | nt
Cn1cc(/C=C2\SC(=O)NC2=S)c2ccccc21 | 22.1* | 101.0 | -2.4 | -11.4 | 7.0*
CCOc1ncccc1C(=O)Nc1ccc2c(c1)OCO2 | 5.0* | 100.0 | 0.8 | -3.4 | 4.5
Cc1ccc(S(=O)(=O)/N=C2\C=C(Nc3ccc(O)cc3)C(=O)c3ccccc32)cc1 | nt | nt | nt | 2.4 | nt
CCOc1cc(/C=N/NC(=O)N/N=C/c2ccc(O)c(OCC)c2)ccc1O | 5.5* | nt | -1.2 | nt | 4.2
Nc1nc2ccccc2n1/N=C/c1ccc2c(c1)OCO2 | 19.4* | 90.0 | 0.1 | -7.8 | 13.7*
O=C(NCc1cccnc1)c1ccc(S(=O)(=O)N2CCOCC2)cc1 | 1.3 | 94.0 | 1.6 | -1.2 | nt
O=c1[nH]c(/C=C\c2cccs2)nc(O)c1[N+](=O)[O-] | 5.3* | 102.0 | 1.3 | -5.5 | 3.4
COC(=O)[C@@H]1C[C@@]2(c3ccccc3)c3ccccc3N(S(=O)(=O)c3ccccc3)[C@H]2N1C(=O)CNC1CCCCC1 | nt | nt | -3.6 | nt | nt
COC(=O)/C=C1\OCc2ccc(C)cc21 | 1.1 | nt | -2.1 | nt | nt
Nc1[nH]c2cc(Cl)ccc2c1C(=O)N1CCOCC1 | nt | nt | -3.6 | nt | nt
COC(=O)[C@]12C[C@H](CC(=O)NCCC(C)C)C(=O)N(Cc3ccc4c(c3)OCO4)C1=C[C@H](C(C)C)O[C@@H]2C1CC1 | nt | nt | -3.1 | nt | nt
Cc1ccccc1CN1[C@@H](C)[C@H](c2ccccc2)Oc2cccc(N3CCCC(C)C3)c2S1(=O)=O (stereo partly drawn) | -1.4 | nt | -5.5 | nt | nt
CCOc1ccc(N(C)S(=O)(=O)c2cc(-c3cc(C)no3)ccc2C)cc1 | 11.9* | 96.0 | -7.5 | -3.1 | 11.2*
Cc1cc[n+](-c2[nH]c(=O)sc2/C=N/N=C(\[O-])c2ccccc2)cc1 | 5.0* | 103.0 | 0.0 | -5.7 | 4.0
COC(=O)[C@]12C=CCN1[C@H](c1ccccc1)c1c(c3ccccc3n1S(=O)(=O)c1ccc(C)cc1)C2 | nt | nt | -4.2 | nt | nt
COc1ccc(CN2CCN(c3ncccn3)CC2)c(C)c1C | -0.5 | 97.0 | 4.2 | -13.3 | nt
COc1cc2c(cc1OC)C(=S)NC1(CCCC1)C2 | 6.1* | 96.0 | 2.6 | -16.9 | 1.8
NC(=O)COc1ccc2oc(=O)cc(-c3cc4ccccc4o3)c2c1 | 22.8* | 100.0 | 0.3 | -3.8 | 20.5*
CCOc1cc(/C=N/Nc2ncnc(Cl)c2N)ccc1O | 4.9* | 95.0 | -0.9 | -7.0 | 6.0*
COc1ccc(-c2nc(=S)c3c(n2CCN2CCOCC2)CC(C)(C)OC3)cc1 | 4.9* | 99.0 | 1.7 | -11.6 | 4.4
CC(C)c1ccc(NC(=O)COc2ccccc2)cc1 | -0.9 | 100.0 | 4.5 | -3.0 | nt
SMILES | MsrA inh | ABCB6 inh MLPCN | SMARCA2 act | bovine MsrA act | MsrA inh confirm
Cc1csc(Nc2nc(N)c(C(=O)Nc3ccccc3)o2)n1 | 5.7* | 99.0 | 1.9 | -4.2 | 5.0*
CC(=O)N(C(C)=O)S(=O)(=O)c1ccc(N=NN2CCCCC2)cc1 | 5.0* | 99.0 | 0.1 | -2.4 | 3.9
NC1=NC(=O)/C(=C/c2ccsc2)S1 | 5.7* | 97.0 | -2.0 | -5.9 | 3.7
C=CCn1c(SCC(=O)Nc2ccc(CCCC)cc2)nnc1-c1ccc(Cl)cc1 | nt | nt | -6.0 | nt | nt
CC(C)CNc1cccc2c1S(=O)(=O)N(Cc1cn(Cc3cccc(C(F)(F)F)c3)nn1)Cc1ccccc1O2 | nt | nt | 1.7 | nt | nt
O=C(Nc1ccc(OC(F)(F)F)cc1)Nc1c(-c2ccccc2)nc2ncccn12 | nt | nt | -2.4 | nt | nt
O=S1(=O)N=C(N/N=C/c2cccs2)c2ccccc21 | 5.8* | 95.0 | -0.5 | -2.3 | 4.8*
COc1ccc(CNCC#Cc2ccccc2)c(OC)c1 | nt | nt | -2.1 | nt | nt
CC(C)(CO)Nc1ccc([N+](=O)[O-])cc1[N+](=O)[O-] | 5.3* | 107.0 | 0.1 | 3.2 | 4.4
COc1cccc(CNC(=O)[C@@H]2CCCN2C(=O)[C@H]2CCCCN2)c1 | 1.2 | 98.0 | -7.3 | -2.7 | nt
COc1cc(/C=N/NC(=O)c2cc(-c3cccc(OC(C)C)c3)nc3ccccc23)ccc1O | 1.9 | 87.0 | -2.6 | -3.4 | nt
COC(=O)[C@H]1C[C@@]2(C)c3ccccc3N(S(=O)(=O)c3ccccc3)[C@H]2N1 | nt | nt | -1.6 | nt | nt
COc1ccc(N2CCN(CCNS(=O)(=O)c3ccc(F)cc3)CC2)cc1 | nt | nt | 1.7 | nt | nt
